# From PubChem BioAssay AID2013 (Sanford-Burnham Center for Chemical Genomics, 2009)
# Screen size: about 290,000 compounds; about 370 (0.13%) were called active. The list comes from a sample in which actives are over-represented; it also holds similar structures and randomly drawn compounds. Measured potencies and affinities stand elsewhere. Unmarked numbers belong to inactive results.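 The calls were made as follows: active = spots per cell inhibited over 60%, with over 100 cells counted and total cytoplasm intensity under 500,000; inconclusive = wells with under 100 cells, flagged as likely toxic; inactive = the rest.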
# Molecular target: G-protein coupled receptor 55 (Homo sapiens) (UniProt Q9Y2T6)
# Sequence (Q9Y2T6 whole entry, looked up): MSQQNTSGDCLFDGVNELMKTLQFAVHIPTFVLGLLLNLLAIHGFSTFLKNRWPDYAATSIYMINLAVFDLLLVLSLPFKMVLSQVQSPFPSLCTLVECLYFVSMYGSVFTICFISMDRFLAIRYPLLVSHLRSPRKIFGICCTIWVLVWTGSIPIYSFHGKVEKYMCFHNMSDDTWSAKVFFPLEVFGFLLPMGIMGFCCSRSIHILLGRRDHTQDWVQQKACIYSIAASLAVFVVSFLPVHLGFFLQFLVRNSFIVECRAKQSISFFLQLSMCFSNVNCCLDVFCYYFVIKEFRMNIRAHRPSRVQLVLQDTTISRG
# Test: inhibition of LPI-stimulated GPR55 beta-arrestin translocation – imaging, U2OS, beta-arrestin-GFP, LPI agonist, primary screen (AID 2013);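 also: U2OS cells stably carrying GPR55 and arrestin-GFP stimulated by 5 µM LPI near EC80; imaged beta-arrestin-GFP aggregate spots per cell after agonist stimulation; plate controls were LPI-stimulated DMSO wells for no effect and DMSO wells without LPI for full effect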
# Settings: LPI antagonism, at 10 µM, hits give high values
row,Structure (SMILES),inhibition
1,COc1cc(/C=C2/C(=O)NN(c3ccc(C)c(Cl)c3)C2=O)cc([N+](=O)[O-])c1O,2.2%
2,Cc1ccc(OCC(=O)N/N=C/C=C/c2ccco2)cc1C,-3.3%
3,COCCCNC(=O)c1ccc2c3c(onc13)-c1ccccc1C2=O,84.1% (active)
4,O=C(OCn1ncc(Br)c(Br)c1=O)c1c(F)cccc1F,-5.4%
5,O=C(c1ccco1)N1N=C(c2cccs2)CC1c1ccccc1O (stereo not drawn),39.4%
6,COc1ccc(C2c3c(-c4ccccc4O)n[nH]c3C(=O)N2Cc2ccco2)cc1OC (stereo not drawn),-6.4%
7,CC[n+]1c(/C=C/c2ccc(N(C)C)cc2)ccc2ccccc21,-0.1%
8,O=C(Nc1ccc(F)cc1F)c1c(C(F)(F)F)ccnc1Oc1cccc(C(F)(F)F)c1,6.9%
9,CCOC(=O)c1c(NC(=O)c2cccnc2)sc(C)c1C,-12.1%
10,N=C1SCC(=O)N1c1ncc(Cc2ccc(F)cc2)s1,12.6%
11,C=C(c1ccc(OC)cc1)c1ccc(OC)cc1,-8%
12,CCCNC(=O)C(Sc1ccccc1)c1ccccc1 (stereo not drawn),8.1%
13,CC(c1nnc(SCC(=O)N2CC(=O)Nc3ccccc32)n1Cc1ccccc1)N(C)C (stereo not drawn),-4.8%
14,CCCCn1c(NC(=O)c2ccccc2)c(C#N)c2nc3ccccc3nc21,-12.6%
15,C=CCn1c(O)c(C2=c3ccccc3=NC2=O)sc1=Nc1ccc(O)cc1,5.2%
16,O=C(CC12CC3CC(CC(C3)C1)C2)NC(Cc1ccccc1)C(=O)O (stereo not drawn),10.7%
17,O=C(COC(=O)C1CC2C=CC1C2)Nc1cccc(S(=O)(=O)N2CCCCC2)c1 (stereo not drawn),-15.5%
18,COc1ccc(OC)c(-c2csc(NC(=O)c3ccc(OCC4CCCO4)cc3)n2)c1 (stereo not drawn),-3%
19,N=c1c2c3c(sc2ncn1CCN1CCOCC1)CCCC3,18.2%
20,CC(NC(=O)/C(C#N)=C/c1ccc([N+](=O)[O-])o1)c1ccccc1 (stereo not drawn),4.1%
21,COc1cc(/C=C2\C(=O)N(c3ccc(NC(C)=O)cc3)N=C2c2ccccc2)ccc1O,89.7% (active)
22,COC(CNC(=O)c1coc2nc3ccccc3nc12)OC,-2.8%
23,Cc1cccc(C(=O)Oc2ccc(/C=N/NC(=O)c3ccc(O)cc3)cc2)c1,0.3%
24,O=C(NCc1ccccn1)c1ccc2nc(C3CCCCC3)oc2c1,-4.5%

row,Structure (SMILES),inhibition
1,Cc1cccc(C)c1NS(=O)(=O)c1cc2c3c(c1)CC(=O)N3CCC2,6.8%
2,Cc1nc2ccccc2nc1OCc1cccc([N+](=O)[O-])c1,6.2%
3,Cc1nc(COc2ccc(C(=O)Nc3ccccc3N3CCOCC3)cc2)cs1,2.8%
4,COc1ccccc1CN1CC(C(=O)N(C)CCOc2ccccc2)CCC1=O (stereo not drawn),4.1%
5,N=c1n(CC(=O)c2ccc([N+](=O)[O-])cc2)c2ccccc2n1Cc1ccccc1,64.5% (active)
6,COC(=O)c1cc2c(=O)n3cccc(C)c3nc2n(Cc2cccnc2)c1=N,-5.2%
7,Cc1c(C(=O)NCCN2CCCC(O)C2)oc2c(F)cccc12 (stereo not drawn),26.6%
8,COC(=O)C1=C(N)Oc2c(oc(CO)cc2=O)C1c1ccc(F)cc1 (stereo not drawn),6%
9,COc1ccc(-c2csc(Nc3ccc(S(N)(=O)=O)cc3)n2)cc1,4.6%
10,COc1ccc2c(c1)C(NC(C)=O)C(=O)N2CCc1ccccc1 (stereo not drawn),6.6%
11,Clc1nc(CN2CCCCC2)nc2sc3c(c12)CCC3,5.2%
12,c1ccc(-c2ccccc2-c2nc(-c3ccncc3)no2)cc1,41.2%
13,Cc1nc2ccc(S(=O)(=O)NC(C(=O)Nc3nccs3)C(C)C)cc2s1 (stereo not drawn),17.8%
14,OC(CN1CCN(Cc2ccccc2)CC1)Cn1c2ccccc2c2ccccc21 (stereo not drawn),36.2%
15,Cn1nnc2c(N3CCCCC3)nccc21,14.8%
16,c1ccc(-c2noc(CSc3nnc(Cc4cccs4)n3-c3ccccc3)n2)cc1,0.4%
17,Cc1cc(C(=O)NN)c(C)o1,1%
18,CCOC(=O)c1nc(Nc2ccccc2)c2ccccc2n1,-3.5%
19,COC(=O)C1C(C(=O)OC)C1(c1ccccc1)c1ccccc1 (stereo not drawn),5.7%
20,CCn1c(Cn2nnc(-c3ccccc3)n2)nnc1SCC(=O)Nc1ccccc1,-10.2%
21,CC(C)=NNc1nc2c(c(=O)[nH]c(=O)n2C)n1CCc1ccccc1,-4.6%
22,Cc1cccc(N(C)C(=O)c2cc(S(=O)(=O)N3CCc4ccccc43)cn2C)c1,8.9%
23,N#Cc1c(N)nc(SCC(=O)C23CC4CC(CC(C4)C2)C3)c(C#N)c1-c1ccc(Cl)cc1,0.2%
24,CCC(=O)NC(c1ccccc1)c1c(OC(C)=O)ccc2ccccc12 (stereo not drawn),9.1%

row,Structure (SMILES),inhibition
1,CCOC(=O)C1=C(C)NC(=O)NC1c1ccccc1Cl (stereo not drawn),14%
2,CC(c1nnnn1C(C)(C)C)N(Cc1cccnc1)Cc1ccccc1Cl (stereo not drawn),11.1%
3,COc1ccc(C(=O)N(CCCO)C(C)C(=O)NC2CCCCC2)cc1OC (stereo not drawn),-11.9%
4,O=C(CN1CCN(C(=O)c2ccco2)CC1)Nc1ccc(F)cc1F,10.4%
5,O=C(N1CCN(c2ccc(F)cc2)CC1)C12CC3CC(CC(C3)C1)C2,1.6%
6,Cc1ccc(CNC(=O)c2ccc(CS(=O)(=O)c3ccccc3C)o2)cc1,7.3%
7,O=C(c1cccnc1)N1CCN(C(=O)c2cccc(Cl)c2)CC1,-12.2%
8,O=C(CO/N=C1\CCCc2nonc21)Nc1ccccc1Cl,0.5%
9,CC1CN(S(=O)(=O)c2ccccc2)CN1C(=O)N1CCOCC1 (stereo not drawn),15.3%
10,FC(F)(F)COc1ccc(-n2ccnc2)nn1,-3.5%
11,Cc1cc(C)nc(SC2CC(=O)N(c3ccc(Cl)cc3)C2=O)n1 (stereo not drawn),20.8%
12,Cc1cc(NC(=O)CSc2nnc(C)o2)no1,4.5%
13,O=C(CSc1ccc(F)cc1)NC12CC3CC(CC(C3)C1)C2,-6%
14,CCCn1c(SCc2nc3sc(C)c(C)c3c(=O)[nH]2)nc2ccccc2c1=O,8.6%
15,Cc1nc(SCC(=O)c2cc3ccccc3oc2=O)c(C#N)c(-c2ccccc2)c1C(=O)Nc1ccccc1,3.8%
16,COc1ccccc1N1CCN(C2=Nc3cccc4cccc2c34)CC1,95.5% (active)
17,O=c1[nH]c(Cc2ccccc2)nc2scc(-c3ccccc3)c12,-0.4%
18,Cc1ccc(NS(=O)(=O)c2cc(C(=O)O)ccc2Cl)cc1,5.6%
19,CN1CCN(c2nc(C(N)=O)cc(-c3ccccc3)n2)CC1,-5.1%
20,Cc1ccccc1Cn1c(=N)n(CC(=O)c2ccc([N+](=O)[O-])cc2)c2ccccc21,11%
21,NC(=O)c1ccc[n+](CC(=O)c2ccc(Br)cc2)c1,9.5%
22,N=c1n(Cc2ccccc2)c2ccccc2n1CC(O)COc1ccccc1 (stereo not drawn),50.2%
23,Cc1ccc2nc(N(CCCN(C)C)C(=O)CCc3ccccc3)sc2c1,29.6%
24,CC(C)(C)n1nnnc1C(c1cccs1)N(Cc1cccnc1)Cc1ccco1 (stereo not drawn),57.6%

row,Structure (SMILES),inhibition
1,CC(=O)N1c2ccccc2CCc2ccc(N)cc21,8%
2,O=C(c1cccc(S(=O)(=O)N2CCN(c3ccccc3)CC2)c1)N1CC=C(c2ccccc2)CC1,4.3%
3,CCN(Cc1ccccc1)S(=O)(=O)c1ccc(F)cc1,15.1%
4,O=C(NCc1ccc2c(c1)OCO2)c1nc(Cn2cc([N+](=O)[O-])cn2)no1,-20%
5,CCCS(=O)(=O)N1CCCC(C(=O)Oc2ccc(C)c(C)c2)C1 (stereo not drawn),-6.5%
6,CCc1ccc2oc(C(=O)NC3CCS(=O)(=O)C3)cc(=O)c2c1 (stereo not drawn),0.2%
7,CC(C)(C)OC(=O)CC12CCCCC1NC(=O)O2 (stereo not drawn),-7.6%
8,CC(=O)c1c(O)cc(O)cc1CC(=O)O,14.6%
9,Brc1ccc(-c2nnc(Cc3ccccc3)o2)cc1,-5.2%
10,COc1ccc(-c2nn(-c3ccccc3)cc2/C=C2/SC(=S)N(Cc3ccco3)C2=O)c(C)c1,13.6%
11,COc1ccccc1CNC(=O)C1CCN(S(=O)(=O)c2ccc(-n3cnnn3)cc2)CC1,1%
12,Cc1cc(C(F)(F)F)n(-c2nc(C(=O)N/N=C/c3ccc(F)cc3)cs2)n1,-8.1%
13,CCOC(=O)C1CCN(CC(=O)Nc2ccc(OC)c(Cl)c2)CC1,17.5%
14,CC(C)Sc1cc(N2CCCC2)nc(-c2ccccc2Cl)n1,7.8%
15,Cc1onc(-c2ccccc2)c1C(=O)N1CCCN2C(=O)c3ccccc3C21 (stereo not drawn),-4.5%
16,N/C(Cc1cccs1)=N\OC(=O)COc1ccc(Cl)cc1Cl,-3.5%
17,O=C(NC12CC3CC(CC(C3)C1)C2)c1ccc(-c2ccc(Br)cc2)o1,63.8% (active)
18,CCOC(=O)c1cc2c(=O)n3ccccc3nc2n(Cc2ccccc2Cl)c1=N,38.5%
19,NC(=S)Cc1nc2n(n1)Cc1ccccc1-2,5.2%
20,CCCNc1nc(=S)n(-c2ccccc2)c(C)c1C(C)=O,4.7%
21,Cc1onc(-c2ccc(Cl)cc2Cl)c1C(=O)/C=C/N(C)C,3.5%
